Screening data (PubChem)
KinaseGlo FLuc: Counterscreen for Luciferase (Kinase-Glo TM) Inhibition; Luciferin 4-monooxygenase (Photuris pensylvanica), Q27757; Kinase-Glo luciferase, ATP luminescence, 8 min; Potency, µM (highest dose often 38.3 µM), for the others: at the highest dose activity change, negative = inhibition, usual class: inhibitors; actives 0.28% (n = 200,000); AID 1379, 2008; also: % is scaled to controls: 0 for no effect and ±100 for the full control effect; nearly all actives have a fitted effect of over 60% in size
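Substrate mix (final 50 mM imidazole pH 7.2, 50 mM KCl, 7 mM MgCl2, 10 uM ATP, 0.01% Tween 20, 0.05% BSA) plus pin-tool compound, then Kinase-Glo detection mix; 8 min ambient, luminescence read.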
ELG1 genotoxic: qHTS screen for small molecules that induce genotoxicity in human embryonic kidney (HEK293T) cells expressing luciferase-tagged ELG1; Potency, µM (highest dose often 46 µM), inactives show top-dose activity change, positive = activation, hits mostly activators; actives 1.3% (n = 330,000); HEK293T ELG1-luciferase reporter, luminescence, 16 h; also: % of control where 0% means no effect; nearly all actives have a fitted effect of over 60% in size
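HEK293T cells expressing luciferase-tagged ELG1 were treated with compound or DMSO for 16 hr at 37°C. Luciferase activity was then read after 30 min with ONE-Glo at room temperature; rising signal flags genetic stress.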
NPC1 prom act: qHTS Assay for NPC1 Promoter Activators; Huh7 NPC1 promoter luciferase reporter, 24 h; Potency, µM (top dose mostly 9.22 µM), for the others: top-dose activation, usual class: activators; actives 2.4% (n = 320,000); AID 485313, 2010; also: % of control where 0% means no effect; nearly all actives have a fitted effect of over 60% in size
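Readout is luciferase luminescence, reflecting NPC1 promoter activation in stably transfected Huh7 cells after 24 h compound exposure at 37 °C in reduced-serum medium with 10% FBS.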
FLuc modulator: qHTS profiling assay for firefly luciferase inhibitor/activator using purifed enzyme and Km concentrations of substrates (counterscreen for miR-21 project) | actives 6.9% (n = 360,000) | Luciferin 4-monooxygenase (Photinus pyralis), P08659 | purified FLuc, Km substrates, luminescence inhibition | Potency, µM (highest dose often 57.5 µM), without a hit: at the top dose activity change, negative = inhibition, usual class: inhibitors | AID 588342, 2011;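 also: plate controls were vehicle for no effect and reference inhibitor for full effect; nearly all actives have a fitted effect of over 55% in size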
Target sequence (P08659 whole entry, looked up): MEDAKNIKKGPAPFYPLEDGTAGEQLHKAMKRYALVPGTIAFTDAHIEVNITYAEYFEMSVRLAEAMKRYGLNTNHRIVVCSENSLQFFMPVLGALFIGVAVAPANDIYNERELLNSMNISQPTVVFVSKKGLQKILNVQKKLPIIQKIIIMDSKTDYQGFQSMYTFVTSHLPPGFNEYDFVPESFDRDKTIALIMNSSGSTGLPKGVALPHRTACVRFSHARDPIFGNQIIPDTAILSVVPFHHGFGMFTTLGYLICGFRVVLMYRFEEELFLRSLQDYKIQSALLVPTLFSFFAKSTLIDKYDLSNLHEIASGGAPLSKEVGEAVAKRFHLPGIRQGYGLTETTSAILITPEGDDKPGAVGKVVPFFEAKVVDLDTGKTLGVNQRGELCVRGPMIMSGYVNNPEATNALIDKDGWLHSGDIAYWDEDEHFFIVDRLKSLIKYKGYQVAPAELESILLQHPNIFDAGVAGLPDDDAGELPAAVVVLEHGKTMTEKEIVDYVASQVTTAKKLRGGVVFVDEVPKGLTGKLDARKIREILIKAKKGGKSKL
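Purified P. pyralis luciferase (10nM final) with 10uM D-luciferin and 10uM ATP (Km levels) in 50mM Tris acetate pH 7.5, 10mM Mg acetate, 0.01% Tween-20, 0.05% BSA; qHTS 6-point titration, ~60 µM downward; luminescence read.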
Rab9 promoter act: qHTS Assay for Rab9 Promoter Activators. Huh7 Rab9 promoter-luciferase reporter, luminescence, 24 h. Potency, µM (series often up to 9.22 µM), for the others: at the top dose activation, negative = inhibition, hits mostly activators. actives 2.8% (n = 320,000); also: % of control where 0% means no effect; nearly all actives have a fitted effect of over 60% in size
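Huh7 reporter line, Rab9 promoter upstream of luciferase. Compound exposure 24 h at 37 °C in reduced-serum medium with 10% FBS. Read-out: luminescence.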
SMN2 splice enh: qHTS Assay for Enhancers of SMN2 Splice Variant Expression | actives 2.8% (n = 210,000) | HEK293 SMN2-luciferase splicing reporter, luminescence, 30-36 h | AID 1458, 2008 | Potency, µM (doses to about 46.1 µM), inactives show top-dose activity change, positive = activation, usual class: activators; also: % of control where 0% means no effect; nearly all actives have a fitted effect of over 55% in size
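HEK293 cells carry an SMN2 minigene-luciferase reporter in which exon 7 inclusion puts luciferase in frame. Cells were seeded at 2000 cells/well, attached for 10-12 hours, then exposed to compounds for 30-36 hours at 37C before ONE-Glo luminescence.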
* marks the source's active call; other numbers are inactive results; u = inconclusive; x = not tested or not shown. A selection: hits, their analogues and other compounds. The true share with any hit is near 7.5%. Calls follow the shape of the dose curve; as a rule, active = well fitted curve in the direction sought with a large enough effect; inconclusive = small, poorly fitted or top-dose-only effect, or another doubt; inactive = no such curve, though single readings can be large; an effect the other way counts as inactive or inconclusive. Potency is read from the fitted curve at half-maximal effect.

SMILES	KinaseGlo FLuc	ELG1 genotoxic	NPC1 prom act	FLuc modulator	Rab9 promoter act	SMN2 splice enh
CCOc1ccc(-c2nnc(N(CC)C(=O)C3CCC3)s2)cc1	1%	u	2%	7.6µM*	5%	15%
COc1ccc2c(c1)-c1nc(NC(=O)c3ccc(C)cc3)sc1CC2	x	x	x	2.7µM*	x	12%
Cc1ccc(CCNC(=O)C2CCN(Cc3nc(-c4ccccc4C)oc3C)CC2)cc1	x	x	x	-14%	x	1%
COCc1cc(=O)n2[nH]c(C(C)(C)C)cc2n1	x	0%	1%	-5%	3%	x
Cc1cc(C)c(S(=O)(=O)Nc2cc(-c3cn4ccccc4n3)ccc2C)cc1C	x	x	x	u	x	6%
CC(Oc1ccc(Cl)cc1Cl)c1nc(-c2ccc(NC(=O)c3ccccn3)cc2)no1 (configuration not stated)	-11%	u	2.8µM*	9.5µM*	u	u
CCOc1ccc(-c2nonc2NC(=O)c2oc3cc(C)c(C)cc3c2C)cc1OCC	x	x	x	-7%	x	11%
CCOc1ccc(C(=O)Nc2ccc3[nH]ncc3c2)cc1	x	13%	1.3µM*	1.3µM*	1.4µM*	x
CNC(=S)N/N=C/c1ccc(N(C)C)cc1	x	u	3.5µM*	u	2.8µM*	x
Cc1ccc(C(=O)OCC(=O)c2ccccc2)cc1	x	0.58µM*	0.32µM*	1.9µM*	0.56µM*	x
CCc1cccc(NC(=O)c2ccc3c(c2)N(Cc2cccc(Cl)c2)C(=O)c2ccccc2S3=O)c1 (configuration not stated)	x	x	x	-2%	x	x
OC1CCCCC1Sc1nc2ccccc2s1 (configuration not stated)	-1%	u	u	17µM*	u	-8%
COc1ccc(C(=O)Nc2ccc(Cl)c(Cl)c2)c(OC)n1	-8%	u	3%	0.95µM*	u	3.2µM*
Cc1cc(N/N=C/c2cccc(Cl)c2)nc(NCc2ccccc2)n1	-4%	-1%	-2%	u	-1%	-17%
COC(=O)C1=C(O)/C(=C\c2ccc(CNC(=O)C(=O)Nc3ccc(C)c(C)c3)o2)N=C1C	-4%	8%	-1%	u	-5%	-15%
Cc1ccc(OCc2cc(C(=O)N3CCC(Oc4cccnc4)CC3)no2)cc1C	x	-4%	-4%	-19%	0%	x
COc1ccc(CNC(=O)c2cc3cccc4c3n2CC(C)S4)cc1 (configuration not stated)	x	x	x	8%	x	x
Cc1ccc2nc(C)c(C(=O)N/N=C/c3ccc(C(=O)O)cc3)cc2c1	-1%	5%	-4%	5.4µM*	u	x
CCNC(=S)N1CCN(c2nc(-c3cccc(OC)c3)cs2)CC1	x	-8%	3%	19µM*	3%	x
CN1CCCN(S(=O)(=O)c2cccc(C(F)(F)F)c2)c2nc3ccccc3nc21	x	-8%	0%	x	-9%	x
COc1cc(/C=N/NC(=O)C2=NNC(=O)C2C)ccc1O (configuration not stated)	x	-1%	3%	u	1%	x
Nc1nc(-c2ccc3c(c2)CCCC3)cs1	-17%	u	2.2µM*	2.1µM*	2.8µM*	11µM*
O=C(COc1ccccc1)Nc1ccc2c(c1)nc1n2CCSC1	-5%	u	u	21µM*	4µM*	10%
CCN(C(=O)CSc1ncc2c(n1)-c1cc(Cl)ccc1N(Cc1ccccc1)S2(=O)=O)c1cccc(C)c1	x	x	x	-2%	x	x
Cc1nn(-c2ccccc2)c2c1C(c1ccccc1)C(C#N)=C(N)O2 (configuration not stated)	3%	-1%	-2%	-1%	-1%	-7%
